Source: PubChem BioAssay (NCI)
This is part of a sample that, as a whole, favours compounds with a hit. Of some 79,000 tested, about 15% had one in any assay. Activity calls are given as the source filed them. Cut-off read from the data, not from the text of the source: active = growth inhibition above about 70%; inactive = the rest.

How the values were obtained:
[1] = NCI Yeast Anticancer Drug Screen. Data for the mlh1 strain (AID 171);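 note: 0% = growth of vehicle-treated control cultures of the same strain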; conditions: S. cerevisiae mlh1 strain growth inhibition, stronger effect = higher value
Method in brief: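 Yeast carrying a defined genetic alteration in DNA damage repair or cell cycle control were exposed to test compounds. Growth inhibition was measured relative to vehicle-treated controls.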

[2] = NCI Yeast Anticancer Drug Screen. Data for the sgs1 strain (AID 173);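 note: 0% = growth of vehicle-only control cultures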; conditions: S. cerevisiae sgs1 mutant, stronger effect = higher value
Method in brief: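 Yeast mutant strains carrying defined defects in DNA damage repair or cell cycle control were exposed to test compounds. Growth inhibition was scored against vehicle-treated controls.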

[3] = NCI Yeast Anticancer Drug Screen. Data for the mlh1 rad18 strain (AID 175); conditions: S. cerevisiae mlh1 rad18 strain growth inhibition, stronger effect = higher value
Method in brief: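 Growth inhibition of the yeast strain was measured after compound exposure and expressed relative to vehicle-treated controls. The strain carries defined defects in DNA damage repair.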

[4] = NCI Yeast Anticancer Drug Screen. Data for the rad18 strain (AID 177); conditions: S. cerevisiae rad18 mutant growth inhibition, stronger effect = higher value
Method in brief: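 Yeast carrying a defined DNA damage repair alteration were exposed to compounds. Growth inhibition was expressed relative to vehicle-treated controls.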

[5] = NCI Yeast Anticancer Drug Screen. Data for the rad52 strain (AID 147);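 note: 0% = growth of vehicle-treated control cultures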; conditions: S. cerevisiae rad52 mutant growth inhibition, stronger effect = higher value
Method in brief: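 Yeast strain carrying a DNA damage repair alteration was exposed to test compounds. Growth inhibition was measured relative to vehicle-treated controls.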

[6] = NCI Yeast Anticancer Drug Screen. Data for the wt1 strain (AID 149);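 note: 0% = growth of vehicle-treated wt1 cultures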; conditions: S. cerevisiae wt1 strain (SPY 50644) growth inhibition, stronger effect = higher value
Method in brief: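 Growth inhibition read against vehicle controls after compound exposure of the wt1 yeast strain.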

[7] = NCI Yeast Anticancer Drug Screen. Data for the rad50EPP+ strain (AID 151);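 note: 0% = growth of vehicle-treated control cultures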; conditions: S. cerevisiae rad50 mutant strain, stronger effect = higher value
Method in brief: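 Yeast strain carrying rad50 alteration (rad50EPP+) exposed to compounds; growth inhibition measured relative to vehicle-treated controls.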

[8] = NCI Yeast Anticancer Drug Screen. Data for the rad50 strain (AID 155);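 note: 0% = growth of vehicle-only cultures of the same strain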; conditions: S. cerevisiae rad50 strain growth inhibition, stronger effect = higher value
Method in brief: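 Readout: growth inhibition relative to vehicle-treated cultures. Compound exposure was carried out in a genetically defined yeast strain deficient in DNA damage repair.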

[9] = NCI Yeast Anticancer Drug Screen. Data for the mec2-1 strain (AID 157); conditions: S. cerevisiae mec2-1 strain, stronger effect = higher value
Method in brief: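 mec2-1 yeast strain, carrying an alteration in DNA damage repair or cell cycle control, was exposed to compounds; growth inhibition was measured relative to vehicle-treated controls.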

[10] = NCI Yeast Anticancer Drug Screen. Data for the rad14 strain (AID 159);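 note: 0% = growth of vehicle-treated control cultures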; conditions: S. cerevisiae rad14 strain growth inhibition, stronger effect = higher value
Method in brief: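 Growth inhibition vs vehicle controls; genetically altered yeast strain (DNA damage repair defect) treated with test compounds.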

[11] = NCI Yeast Anticancer Drug Screen. Data for the sgs1 mgt1 strain (AID 161);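 note: 0% = growth of cultures given vehicle only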; conditions: S. cerevisiae sgs1 mgt1 strain, stronger effect = higher value
Method in brief: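 Growth of a repair-deficient yeast mutant was monitored after compound treatment and expressed as inhibition relative to vehicle-treated cultures.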

[12] = NCI Yeast Anticancer Drug Screen. Data for the CLN2oe strain (AID 163);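 note: 0% = growth of vehicle-only control cultures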; conditions: S. cerevisiae CLN2oe strain, stronger effect = higher value
Method in brief: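 Yeast cells carrying a defined cell-cycle control alteration were exposed to test compounds. Growth inhibition was scored against vehicle-treated control cultures.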

[13] = NCI Yeast Anticancer Drug Screen. Data for the cln2 rad14 strain (AID 165);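 note: 0% = growth equal to vehicle treated cultures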; conditions: S. cerevisiae cln2 rad14 strain, stronger effect = higher value
Method in brief: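 Yeast carrying cln2 and rad14 alterations (cell cycle control and DNA damage repair) were exposed to compounds. Growth inhibition was measured against vehicle-treated controls.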

[14] = NCI Yeast Anticancer Drug Screen. Data for the bub3 strain (AID 167); conditions: S. cerevisiae bub3 mutant strain, stronger effect = higher value
Method in brief: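 Readout: yeast growth inhibition, expressed relative to vehicle-only wells. The test organism is a mutant strain from a panel with lesions in DNA repair or checkpoint genes.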

[15] = NCI Yeast Anticancer Drug Screen. Data for the wt2 strain (AID 169);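 note: 0% = growth of vehicle-treated yeast cultures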; conditions: S. cerevisiae wt2 strain growth inhibition, stronger effect = higher value
Method in brief: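 Yeast cells were exposed to test compounds, and growth inhibition was measured relative to vehicle-treated controls.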

[16] = at 5.0 µM (retest, dose inferred, filed as 0.5)
[17] = at 50.0 µM (retest, dose inferred, filed as 5.0)

Measured: growth inhibition

CCOC(=O)c1cnc2cc(C(F)(F)F)ccc2c1N=[N+]=[N-]
inactive: [1]; at 1.2 µM 7% | [1]; at 3.7 µM 6% | [1]; at 11.0 µM 15% | [1]; at 33.0 µM 51% | [2]; at 1.2 µM 10% | [2]; at 3.7 µM 12% | [2]; at 11.0 µM 25% | [3]; [16] -4% | [3]; [17] 12% | [3]; at 50.0 µM 59.9% | [4]; at 1.2 µM 15% | [4]; at 3.7 µM 22% | [4]; at 11.0 µM 33% | [4]; at 33.0 µM 58%
active: [1]; at 100.0 µM 87% | [2]; at 33.0 µM 75% | [2]; at 100.0 µM 94% | [4]; at 100.0 µM 88%

c1ccc(-c2nc3cccnc3s2)cc1
inactive: [5]; at 1.2 µM 1% | [5]; at 3.7 µM 1% | [5]; at 11.0 µM 6% | [5]; at 33.0 µM 14% | [5]; at 100.0 µM 16% | [6]; at 1.2 µM -2% | [6]; at 3.7 µM -4% | [6]; at 11.0 µM -2% | [6]; at 33.0 µM -2% | [6]; at 100.0 µM 0% | [7]; at 1.2 µM 3% | [7]; at 3.7 µM 7% | [7]; at 11.0 µM 8% | [7]; at 33.0 µM 19% | [7]; at 100.0 µM 24% | [8]; at 1.2 µM 2% | [8]; at 3.7 µM 9% | [8]; [16] 5% | [8]; at 11.0 µM 5% | [8]; at 33.0 µM 9% | [8]; [17] 56% | [8]; at 100.0 µM 33% | [9]; at 1.2 µM -2% | [9]; at 3.7 µM -1% | [9]; [16] 5% | [9]; at 11.0 µM -3% | [9]; at 33.0 µM -12% | [9]; [17] 20% | [9]; at 50.0 µM 9.5% | [9]; at 100.0 µM 20% | [10]; at 1.2 µM -3% | [10]; at 3.7 µM 0% | [10]; at 11.0 µM -2% | [10]; at 33.0 µM 1% | [10]; at 100.0 µM 5% | [11]; [16] -5% | [11]; [17] 18% | [11]; at 50.0 µM 13.6% | [12]; at 1.2 µM 0% | [12]; at 3.7 µM -1% | [12]; at 11.0 µM 0% | [12]; at 33.0 µM -5% | [12]; at 100.0 µM 3% | [13]; [16] -25% | [13]; [17] -19% | [13]; at 50.0 µM 5.55% | [14]; at 1.2 µM -4% | [14]; at 3.7 µM 0% | [14]; [16] 25% | [14]; at 11.0 µM 10% | [14]; at 33.0 µM 10% | [14]; [17] 43% | [14]; at 50.0 µM -2.7% | [14]; at 100.0 µM 14% | [15]; at 1.2 µM -2% | [15]; at 3.7 µM -3% | [15]; at 11.0 µM -3% | [15]; at 33.0 µM -5% | [15]; at 100.0 µM 0% | [1]; at 1.2 µM 2% | [1]; at 3.7 µM 13% | [1]; at 11.0 µM 2% | [1]; at 33.0 µM -2% | [1]; at 100.0 µM 15% | [2]; at 1.2 µM -2% | [2]; at 3.7 µM -3% | [2]; at 11.0 µM -2% | [2]; at 33.0 µM -3% | [2]; at 100.0 µM -9% | [3]; [16] -8% | [3]; [17] 1% | [3]; at 50.0 µM -4.1% | [4]; at 1.2 µM 3% | [4]; at 3.7 µM 2% | [4]; at 11.0 µM -1% | [4]; at 33.0 µM -6% | [4]; at 100.0 µM -15%
active: [8]; at 50.0 µM 73.5%
